Source: the supplement of paper PMC11417369
Whole data set: some 25,000 sequences, median “ln(normalized median fluorescence intensity)” near 7.1, cut for the highest 2% near 10. The sample holds the highest values, similar sequences and a random draw of the others, so the mix is not that of the screen.

Test system: PfSIP2 AP2 domain 1 (GST-tagged)
Experiment: gcPBM binding intensity (ln(normalized median fluorescence intensity)); higher = stronger DNA binding
Procedure, shortened: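 Plasmodium falciparum DNA-binding domains carrying a GST tag were expressed in E. coli and applied for 1 h, at about 25 μg on average, to an Agilent 4 × 180k array. The array held primer-extended double-stranded 36-bp intergenic genomic probes together with negative controls, and binding took place in 1× PBS with 1% milk, 0.2 mg/ml BSA, 0.5% salmon testes DNA and 0.03% Triton X-100. An Alexa488 anti-GST antibody detected bound protein, and the array was scanned at 488 nm. Binding intensity is taken as the highest Masliner-normalised natural-log median intensity across replicate spots of either probe orientation.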

Row | Sequence | gcPBM binding intensity (ln)
1 | TTTTTATTTTTTTATTTCTTATCAAATAAAATATAT [XGTACX_negctrl_site537] | 6.84
2 | ATAATAATAAAGTGAACACACACATATAATATATAT [CACACA_site9378] | 7.19
3 | TATTTCACTTTTTGTCTGCACTAAAATTTTATGGTA | 7.74
4 | ATGTTAATTAATGAGGTGCATTGAATATTTCAATAA | 10.6
5 | TAAAATTTAAAATATACACACAAAAAGTTATTACAA [CACACA_site4080] | 6.93
6 | ATTTTTTTGGTAATTTGTACATAATATATACATAAT [XGTACX_site3742] | 7.21
7 | TATTTATATGTATATACATGCACATATATATGAAAC [TGCATGCA_site1005] | 7.7
8 | AAATAAAGAATATAAATACACACTTAAATATATATT [CACACA_site4007] | 6.73
9 | ATATATTGCACTTTTTGTACATAATGAAAAATTTTT [XGTACX_site8223] | 8.1
10 | ACGGAAAAAGAAAAGGTGCATATGGACACAATATAT | 11.3
11 | AGAAATGAAATATACACACATACATATATACATATA [CACACA_site4033] | 7.21
12 | ATTTTTTCATATTCTACACACGTGAACAAATGAGTC [CACACA_site5635] | 7.21
13 | ATAGTTTAATTTATATGTACATATAATATTGATTTG [XGTACX_site7520] | 7.29
14 | ATATATATATAAAGTTGTACATTTTTTATTTTTTCA [XGTACX_site7847] | 9.04
15 | ATTATATATATTTATGCACACAAAATATATTATATA [CACACA_site9244] | 7.56
16 | TATTATTTTTCATATGCATGCAAAAATAAAAAAATA [TGCATGCA_site350] | 7.05
17 | TGTTTTTCATAGTGCACACATAACCAAAAATAGTAT [CACACA_site3150] | 10.8
18 | CTTTTAGAATAATCAGTGCAAAAAAAAAAAAAAAAA | 8.42
19 | TATACAATATAAAATACACACGCACCCAAAAAAAAA [CACACA_site9174] | 10.4
20 | ATTATGTACAAAATGGTGCAATATTATACATATATA [GTGCAC_site9468] | 10.4
21 | AACACATAATAAAATTGTACCCAACATTTCTTTTGA [XGTACX_site8061] | 6.96
22 | TATATTATATATATACTGCACTGTTTTACAAAATTA | 8.44
23 | AAGATTAGGTTAATTAGTACTTATTATATTGTAATG [XGTACX_site3653] | 6.85
24 | CATATTCCCCCCCACACACACACACCCATACATACC [CACACA_site2303] | 10.2

Row | Sequence | gcPBM binding intensity (ln)
25 | TTTGTTTTTCATAGTGCACACATAACCAAAAATAGT [CACACA_site9030] | 10.5
26 | ACCTACACAAGCATTAAACACACAAAAGGGATACTT [CACACA_site8273] | 7.18
27 | TTTAAAATACAGAAGGTGCATTTAACATATTTGTAT | 10.6
28 | GAAAGGACAAGAATAGTGCACATGCAATGTTATTTT [GTGCAC_site9985] | 9.8
29 | ATTTTGATGATGTATGCACACATTGAAAATGAGAAA [CACACA_site2916] | 9.12
30 | TTTTAAGATATAAATTAATACTTATATATATAGATA [CACACA_negctrl_site22] | 6.75
31 | AAATATAAAGTGCACACACACAAAAAAAGAAAAAAA [CACACA_site6452] | 11.2
32 | TCATTTTAATTAAAAGTGCAAAAAATAATATAACTA [GTGCAC_site9968] | 8.31
33 | TATTTACACCCATGCGCACACATAAATAAATAATAG [CACACA_site5350] | 8.34
34 | AACATATTGGATTTAGTGCACATATATATCATAATA | 10.3
35 | TGCAAGCTTATATAGGTGCACATGTATACGTGTTCA | 11.3
36 | TATCATGTTTTTATGGTGCATGAAATCACACATTGA | 9.32
37 | TGTGCACGTTCTGTGACACACATTTAAATGTGCTTA [CACACA_site176] | 10.7
38 | TTCATATTCGATAAAGTGCATTAATTTTATTTATCA | 8.36
39 | TTTTTTTAAATATACACACACATTTATACAGATATA [CACACA_site5811] | 7.12
40 | TGATTCTTTTGTATCACACACACTTAGTTTAATTTT [CACACA_site2404] | 6.85
41 | ATATTTTATAATTTTACACACCATATAAAATAATTC [CACACA_site2797] | 7.16
42 | ATAATAAAAAAAAATGCACACATATATATATATATA [CACACA_site8766] | 9.29
43 | TAAATATATATATAAGTGCATTATATATATATATAA | 8.97
44 | CATATATATTTTATATGTACATATATATTTTATATA [XGTACX_site8665] | 7.03
45 | AAAAATAAAGAAACAGGTACGCATATATTAAGATAT [XGTACX_site8097] | 7
46 | TTCTTAAAAGGAAAGGTGCAACTTTATCATTTTCTT | 10.9
47 | TCATTTTATTATTCTACACACTTATCTATAATTATA [CACACA_site34] | 7.2
